# In PubChem BioAssay (NCI):
# About 83,000 compounds went through this panel and 20% of them were active in at least one assay; those are over-represented in the sample as a whole.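 Plates (96-well) were seeded with cells, treated with compound at one concentration, and incubated for 48 hours before percent growth was determined.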 Values without a mark were called inactive. The source made the active and inactive calls. How the source made its calls: active means growth percent below 10; inactive means the rest.
# Key:
# Test in all cases: NCI-60 one-dose screen, 48 h (100 = growth as untreated, 0 = no growth, -100 = all killed)
# Details in all cases: 10 µM unless noted
# RPMI-8226 leukemia = test system: RPMI-8226 leukemia
# OVCAR-8 ovarian = test system: OVCAR-8 ovarian
# OVCAR-5 ovarian = test system: OVCAR-5 ovarian
# OVCAR-4 ovarian = test system: OVCAR-4 ovarian
# SK-OV-3 ovarian = test system: SK-OV-3 ovarian
# IGROV1 ovarian = test system: IGROV1 ovarian
# OVCAR-3 ovarian = test system: OVCAR-3 ovarian
# HS 578T breast = test system: HS 578T breast
# NCI/ADR-RES ovarian = test system: NCI/ADR-RES ovarian
Structure (SMILES),growth (RPMI-8226 leukemia),growth (OVCAR-8 ovarian),growth (OVCAR-5 ovarian),growth (OVCAR-4 ovarian),growth (SK-OV-3 ovarian),growth (IGROV1 ovarian),growth (OVCAR-3 ovarian),growth (HS 578T breast),growth (NCI/ADR-RES ovarian)
CCOC(=O)c1cc(C(=O)c2ccc(Br)cc2)n2cc(C)cc(C)c12,83.7%,102%,115%,91.6%,86.2%,102%,104%,89.2%,99.6%
COc1cc(CCNc2cnc3cc(N)cc(N)c3n2)cc(OC)c1,86%,98.6%,92.3%,93.8%,168%,103%,92.6%,132%,105%
CCOC(=O)C(C)C(C)(O)c1ccccc1 (stereo unspecified),89.9%,107%,104%,89.6%,102%,101%,107%,98.4%,99.5%
N#Cc1c(N)nc(Nc2nc3ccccc3[nH]2)nc1-c1ccc(Cl)cc1,94.4%,102%,107%,116%,88.4%,98.7%,127%,145%,107%
O=C(c1ccccc1)c1ccccc1-c1ccccc1,13.6%,36.7%,52.6%,83.3%,23.5%,41.7%,13.3%,-6.36% (active),-23.7% (active)
COC(=O)c1cc(=O)nc(N/N=C/c2ccccc2O)s1,87.9%,97.5%,104%,50.8%,103%,88.6%,88.6%,108%,89.3%
COc1cc2c(c(OC)c1OC)C(=O)CC(c1cccc(C(=O)Nc3cccc(Br)c3)c1)O2 (stereo unspecified),46.8%,55%,95.7%,82.7%,82%,83%,87.7%,91.5%,84.7%
Cc1ccc(S(=O)(=O)Nc2cccc(Cn3c(=O)[nH]c4ccc(Oc5ncccn5)cc4c3=O)c2)cc1,61.2%,90.8%,86.7%,90.5%,81.2%,57.8%,38.9%,89.3%,93.3%
c1ccc(Nc2ncc3c(n2)-c2cccn2CC3)cc1,97%,104%,77.9%,40.3%,88.9%,54.5%,82.7%,91.6%,98.7%
CNc1nc2ncn(C)c2c(=O)[nH]1,97.4%,104%,86.7%,93.8%,104%,94.2%,113%,105%,92.6%
CCc1c(C)c2ccc(OCC(=O)N=Nc3c(O)[nH]c4ccccc34)c(C)c2oc1=O,-3.81% (active),-11.3% (active),24%,-21.7% (active),80.9%,7.99% (active),-58.2% (active),-5.77% (active),47.7%
CCOC(=O)CNS(=O)(=O)CC(=O)c1ccccc1,96.1%,108%,101%,85.4%,105%,94.6%,126%,124%,102%
COc1ccc(C(=O)N2N=C(c3ccc(Br)cc3)CC2c2cn(-c3ccccc3)nc2-c2ccccc2)cc1 (stereo unspecified),67.9%,31.5%,101%,67.5%,76.6%,85.2%,53.4%,85.2%,41.5%
Brc1c(-c2ccncc2)nc2n1CCS2,60.2%,94.6%,102%,109%,116%,0.69% (active),97.6%,117%,107%
O=C(/C=C/c1cccc(O)c1)c1cccc(-n2cc(-c3ccc(Cl)cc3)[nH]c2=O)c1,-53.2% (active),-2.92% (active),-47.3% (active),10.4%,37.7%,-42.9% (active),-79.7% (active),-48.4% (active),3.39% (active)
CCOc1ccc(/C=N/NC(=O)c2cccc3ccccc23)cc1OCC,83.8%,105%,104%,91.9%,99.2%,108%,96.4%,98.6%,97.9%
Nc1cc(N)c2nc(-c3ccccc3)c(NCCc3ccc(Cl)c(Cl)c3)nc2c1,-60.6% (active),-90.6% (active),-76.9% (active),-85.5% (active),-80.7% (active),-77.8% (active),-91.2% (active),-22.7% (active),-54.3% (active)
O=C(Nc1cccc(Cn2c(=O)[nH]c3ccc(Oc4ncccn4)cc3c2=O)c1)c1cc(Cl)cc(Cl)c1,60.9%,51.4%,70%,41.5%,66.5%,49%,81.2%,56.7%,86.3%
Br/C(=N\Nc1nn[nH]n1)c1ccccc1,102%,103%,102%,107%,98.6%,111%,120%,99.4%,100%
O=C(Nc1cccc(Cn2c(=O)[nH]c3ccc(Oc4ncccn4)cc3c2=O)c1)c1ccc(Cl)cc1,25.5%,31.8%,99%,31.5%,66%,66.9%,65.1%,49.2%,71.2%
C/C=C(/C)C(=O)OC1C=C(CO)C(=O)C(OC(=O)/C(C)=C\C)C1C(C)C (stereo unspecified),-39.4% (active),-22.7% (active),-76.6% (active),-48.8% (active),16.4%,-77% (active),-89.1% (active),28.8%,-6.28% (active)
N=C(N)c1ccc(-c2ccc(-c3ccc(Cl)cc3)s2)s1,-38.2% (active),-37% (active),-79.4% (active),-50.8% (active),-50.9% (active),-49.5% (active),-78.8% (active),-21.7% (active),-47% (active)
COc1cc(N2C(=O)C=CC2=O)ccc1N1C(=O)C=CC1=O,103%,110%,103%,102%,110%,115%,104%,102%,106%
Cc1ccc(C(=O)Nc2ccc(CN3CCN(C)CC3)c(C(F)(F)F)c2)cc1C#Cc1cncc2ncccc12,-53.5% (active),-76.8% (active),-93.9% (active),-87.5% (active),-12.6% (active),-82.7% (active),24.8%,-32.4% (active),4.19% (active)
CN(CCC#N)c1ccc(/C=C(\C#N)c2cccc(C(F)(F)F)c2)cc1,57.4%,76.1%,76.9%,68.3%,98.1%,65.7%,69.4%,89.2%,40.3%
O=C(Nc1cccc(Cn2c(=O)[nH]c3ccc(Oc4ncccn4)cc3c2=O)c1)c1cccc(F)c1,52.3%,78.7%,96.1%,73.9%,83%,78.2%,84.1%,92.8%,104%
C/C=C(/C)C(=O)OC1C=C(CO)C(=O)C(OC(=O)C(C)(O)C(C)Cl)C1C(C)C (stereo unspecified),-33.5% (active),3.78% (active),-43.2% (active),14.1%,35.8%,-29.7% (active),-41.4% (active),30.7%,9.46% (active)
COC(=O)c1c[n+]([O-])ccc1OC,111%,110%,117%,123%,106%,107%,113%,109%,105%
CC(=O)OC1CC2C3CCC4C[C@@H](NC(=O)C=C(C)C)CC[C@]4(C)C3CC[C@]2(C)[C@H]1C(C)N(C)C (stereo partly specified),13.9%,45.1%,58.9%,-8.18% (active),25.8%,33.6%,-4.96% (active),0.863% (active),41.7%
